The record followed here is PubChem BioAssay (NCI).

Assay [1] can be described thus: NCI Yeast Anticancer Drug Screen. Data for the rad50 strain (AID 155).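 Further: 0% = growth of vehicle-only cultures of the same strain.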 Conditions: S. cerevisiae rad50 strain growth inhibition, active compounds read high. In a few lines:
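Compounds were tested on a yeast strain with an engineered DNA damage repair alteration; the reported value is growth inhibition normalised to vehicle treatment.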

A short description of assay [2]: NCI Yeast Anticancer Drug Screen. Data for the mec2-1 strain (AID 157). Conditions: S. cerevisiae mec2-1 strain, active compounds read high. In a few lines:
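Using mec2-1 yeast: add compound, measure growth, express inhibition versus vehicle-treated cultures.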

The nature of assay [3]: NCI Yeast Anticancer Drug Screen. Data for the sgs1 mgt1 strain (AID 161).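 Further: 0% = growth of cultures given vehicle only.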 To be noted: S. cerevisiae sgs1 mgt1 strain, active compounds read high. In a few lines:
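This yeast growth screen uses a strain with defined DNA-repair lesions; compound-treated growth is compared with vehicle-treated growth.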

The nature of assay [4]: NCI Yeast Anticancer Drug Screen. Data for the cln2 rad14 strain (AID 165).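 Further: 0% = growth equal to vehicle treated cultures.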 To be noted: S. cerevisiae cln2 rad14 strain, active compounds read high. In a few lines: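 Yeast strain cln2 rad14, bearing defects in cell cycle control and DNA repair, serves as the test system; values reflect growth inhibition compared with vehicle.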
Assay [5] in a line: NCI Yeast Anticancer Drug Screen. Data for the bub3 strain (AID 167). Conditions: S. cerevisiae bub3 mutant strain, active compounds read high. Summed up:
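Growth of a checkpoint-deficient yeast mutant is measured after compound exposure. Values represent inhibition relative to vehicle.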

Assay [6] can be described thus: NCI Yeast Anticancer Drug Screen. Data for the mlh1 rad18 strain (AID 175). To be noted: S. cerevisiae mlh1 rad18 strain growth inhibition, active compounds read high. In a few lines: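 Steps: expose repair-defective yeast to compound; measure growth; express inhibition against vehicle-treated controls.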
Where [7] appears, read: at 5.0 µM (retest, dose inferred, filed as 0.5).
Setting [8] is: at 50.0 µM (retest, dose inferred, filed as 5.0).

Molecules are shown by their SMILES. This is part of a sample that, as a whole, favours compounds with a hit. Of some 79,000 tested, about 15% had one in any assay. Values without a mark were called inactive. Calls of active or inactive are those of the source. No stated cut-off is given here; in the data, active means growth inhibition above about 70%; inactive means the rest.

Take `O=C1c2ccccc2C(=O)c2ncccc21`: the growth inhibition in assay [1] (setting [7]) was 14%; in assay [1] (setting [8]), 91% (active); in assay [1] (at 50.0 µM), 96.3% (active); in assay [2] (setting [7]), 8%; in assay [2] (setting [8]) it was 86% (active); in assay [2] (at 50.0 µM), 94.4% (active). The growth inhibition is 8% in assay [3] (setting [7]); 89% (active) in assay [3] (setting [8]); 93.3% (active) in assay [3] (at 50.0 µM); -2% in assay [4] (setting [7]); 85% (active) in assay [4] (setting [8]); 86.5% (active) in assay [4] (at 50.0 µM). Further, the growth inhibition in assay [5] (setting [7]) is 11%; in assay [5] (setting [8]), 87% (active); in assay [5] (at 50.0 µM), 91% (active); in assay [6] (setting [7]), 37%; in assay [6] (setting [8]), 95% (active); in assay [6] (at 50.0 µM) it was 97.8% (active).

For the molecule `OC(c1cc(-c2ccc(Cl)c(Cl)c2)nc2ccccc12)C1CCCCN1` (configuration not stated), the growth inhibition is 95% (active) in assay [1] (setting [7]); 70% (active) in assay [1] (setting [8]); 38.2% in assay [1] (at 50.0 µM); 100% (active) in assay [2] (setting [7]); 12% in assay [2] (setting [8]); 32.8% in assay [2] (at 50.0 µM). Moreover, the growth inhibition in assay [3] (setting [7]) is 84% (active); in assay [3] (setting [8]) it was 77% (active); in assay [3] (at 50.0 µM), 9.85%; in assay [4] (setting [7]) it was 99% (active); in assay [4] (setting [8]) it was 29%; in assay [4] (at 50.0 µM) it was -14.2%. Also, the growth inhibition in assay [5] (setting [7]) was 99% (active); in assay [5] (setting [8]) it was 61%; in assay [5] (at 50.0 µM), 66.3%; in assay [6] (setting [7]) it was 99% (active); in assay [6] (setting [8]), 92% (active); in assay [6] (at 50.0 µM), 88.5% (active).

Take `CCCN1CCN(c2ccc([N+](=O)[O-])c3no[n+]([O-])c23)CC1`: the growth inhibition in assay [1] (setting [7]) is 97% (active); in assay [1] (setting [8]), 99% (active); in assay [1] (at 50.0 µM), 89% (active); in assay [2] (setting [7]) it was 97% (active); in assay [2] (setting [8]) it was 99% (active); in assay [2] (at 50.0 µM) it was 93.3% (active). In addition, the growth inhibition in assay [3] (setting [7]) was 92% (active); in assay [3] (setting [8]) it was 99% (active); in assay [3] (at 50.0 µM), 89.5% (active); in assay [4] (setting [7]), 52%; in assay [4] (setting [8]), 99% (active); in assay [4] (at 50.0 µM) it was 80.3% (active). Also, the growth inhibition was 58% in assay [5] (setting [7]); 98% (active) in assay [5] (setting [8]); 90.2% (active) in assay [5] (at 50.0 µM); 97% (active) in assay [6] (setting [7]); 99% (active) in assay [6] (setting [8]); 88.6% (active) in assay [6] (at 50.0 µM).

Take `CN(C)C=Nc1c2ccccc2nc2ccccc12`: the growth inhibition in assay [1] (setting [7]) is 21%; in assay [1] (setting [8]), 83% (active); in assay [1] (at 50.0 µM), 71.1% (active); in assay [2] (setting [7]), 23%; in assay [2] (setting [8]), 80% (active); in assay [2] (at 50.0 µM), 57.1%. The growth inhibition in assay [3] (setting [7]) is 11%; in assay [3] (setting [8]) it was 65%; in assay [3] (at 50.0 µM), 68.7%; in assay [4] (setting [7]) it was 37%; in assay [4] (setting [8]), 60%; in assay [4] (at 50.0 µM), 55.7%. Further, the growth inhibition was 5% in assay [5] (setting [7]); 71% (active) in assay [5] (setting [8]); 75% (active) in assay [5] (at 50.0 µM); -8% in assay [6] (setting [7]); 84% (active) in assay [6] (setting [8]); 76.3% (active) in assay [6] (at 50.0 µM).

For `CCCCCCCCCCN(CCCCCCCCCC)C1CC(OC2CC(O)(C(O)CO)Cc3c(O)c4c(c(O)c32)C(=O)c2c(OC)cccc2C4=O)OC(C)C1O` (configuration not stated), the growth inhibition in assay [1] (setting [7]) was 15%; in assay [1] (setting [8]) it was 87% (active); in assay [1] (at 50.0 µM), 43.5%; in assay [2] (setting [7]) it was 8%; in assay [2] (setting [8]), 94% (active); in assay [2] (at 50.0 µM), 93.5% (active). Also, the growth inhibition was 10% in assay [3] (setting [7]); 93% (active) in assay [3] (setting [8]); 5.25% in assay [3] (at 50.0 µM); 7% in assay [4] (setting [7]); 88% (active) in assay [4] (setting [8]); 81.8% (active) in assay [4] (at 50.0 µM). Further, the growth inhibition in assay [5] (setting [7]) is 14%; in assay [5] (setting [8]), 90% (active); in assay [5] (at 50.0 µM) it was 90.8% (active); in assay [6] (setting [7]), 17%; in assay [6] (setting [8]) it was 87% (active); in assay [6] (at 50.0 µM), 90.5% (active).

As to `COc1ccc(/C=C2/C(=O)N(C(=O)c3ccccc3O)N=C2C)cc1OC`, the growth inhibition in assay [1] (setting [7]) is 13%; in assay [1] (setting [8]), 69%; in assay [1] (at 50.0 µM), 66.7%; in assay [2] (setting [7]), -1%; in assay [2] (setting [8]), 59%; in assay [2] (at 50.0 µM), 52.9%. Moreover, the growth inhibition in assay [3] (setting [7]) was 7%; in assay [3] (setting [8]) it was 61%; in assay [3] (at 50.0 µM) it was 47.4%; in assay [4] (setting [7]) it was 22%; in assay [4] (setting [8]) it was 62%; in assay [4] (at 50.0 µM) it was 56.5%. For the same molecule, the growth inhibition in assay [5] (setting [7]) was 17%; in assay [5] (setting [8]) it was 81% (active); in assay [5] (at 50.0 µM) it was 76.5% (active); in assay [6] (setting [7]) it was 15%; in assay [6] (setting [8]) it was 79% (active); in assay [6] (at 50.0 µM) it was 54.6%.

Take `CCC(=O)[O][Bi]([c]1ccccc1)[c]1ccccc1`: the growth inhibition in assay [1] (setting [7]) was 79% (active); in assay [1] (setting [8]), 96% (active); in assay [1] (at 50.0 µM), 90.2% (active); in assay [2] (setting [7]), 58%; in assay [2] (setting [8]), 97% (active); in assay [2] (at 50.0 µM), 92.4% (active). The growth inhibition is 68% in assay [3] (setting [7]); 97% (active) in assay [3] (setting [8]); 92.5% (active) in assay [3] (at 50.0 µM); 49% in assay [4] (setting [7]); 95% (active) in assay [4] (setting [8]); 90% (active) in assay [4] (at 50.0 µM). Moreover, the growth inhibition was 81% (active) in assay [5] (setting [7]); 96% (active) in assay [5] (setting [8]); 91.5% (active) in assay [5] (at 50.0 µM); 85% (active) in assay [6] (setting [7]); 97% (active) in assay [6] (setting [8]); 90% (active) in assay [6] (at 50.0 µM).

For `COC(CO)(OC)c1ccccc1`, the growth inhibition was -163% in assay [1] (setting [7]); -65% in assay [1] (setting [8]); -0.65% in assay [1] (at 50.0 µM); -50% in assay [2] (setting [7]); -50% in assay [2] (setting [8]); -2.9% in assay [2] (at 50.0 µM). Moreover, the growth inhibition is -66% in assay [3] (setting [7]); -49% in assay [3] (setting [8]); -9% in assay [3] (at 50.0 µM); -63% in assay [4] (setting [7]); -70% in assay [4] (setting [8]); 25.6% in assay [4] (at 50.0 µM). The growth inhibition in assay [5] (setting [7]) is -70%; in assay [5] (setting [8]), -71%; in assay [5] (at 50.0 µM), -29.1%; in assay [6] (setting [7]) it was -128%; in assay [6] (setting [8]), -130%; in assay [6] (at 50.0 µM) it was 3.5%.

As for `Clc1nc(Cl)c(Cc2ccccc2)c(Cl)n1`, the growth inhibition was 43% in assay [1] (setting [7]); 97% (active) in assay [1] (setting [8]); 91% (active) in assay [1] (at 50.0 µM); 50% in assay [2] (setting [7]); 99% (active) in assay [2] (setting [8]); 93.4% (active) in assay [2] (at 50.0 µM). Moreover, the growth inhibition is 38% in assay [3] (setting [7]); 100% (active) in assay [3] (setting [8]); 90.7% (active) in assay [3] (at 50.0 µM); 34% in assay [4] (setting [7]); 94% (active) in assay [4] (setting [8]); 89.2% (active) in assay [4] (at 50.0 µM). The growth inhibition was 49% in assay [5] (setting [7]); 99% (active) in assay [5] (setting [8]); 87.2% (active) in assay [5] (at 50.0 µM); 78% (active) in assay [6] (setting [7]); 97% (active) in assay [6] (setting [8]); 88.5% (active) in assay [6] (at 50.0 µM).
